# Bioassay records from PubChem BioAssay.
# FMDV antiviral: blocks foot and mouth disease virus. FMDV antiviral cell-based qHTS. Potency, µM (top dose mostly 57.9 µM), without a hit: at the highest dose activity change, negative = inhibition, most hits filed as inhibitors. 1.2% of 410,000 active. AID 1159524; calls by dose curve; tested in HEK293T cells; further: read-out not given here; potency means the concentration at half of the fitted maximal effect; on the % scale 0 is the no-effect control and ±100 the full control effect; nearly all actives have a fitted effect of over 45% in size
# Lassa entry inh: blocks Lassa virus binding to or entry into cells; Lassa virus pseudotype entry inhibition, cell reporter; Potency, µM (highest dose often 37.9 µM), without a hit: at the highest dose activity change, negative = inhibition, usual class: inhibitors; 1.2% of 300,000 active; AID 540256; calls by dose curve; tested in HEK293 cells; further: potency means the concentration at half of the fitted maximal effect; on the % scale 0 is the no-effect control and ±100 the full control effect; nearly all actives have a fitted effect of over 50% in size
# MARV entry inh: Marburg virus entry inhibition; Marburg virus pseudotyped entry inhibition, cell reporter; Potency, µM (doses to about 37.8 µM), without a hit: at the highest dose activity change, negative = inhibition, usual class: inhibitors; 1.8% of 300,000 active; calls by dose curve; tested in HEK293 cells; further: potency means the concentration at half of the fitted maximal effect; on the % scale 0 is the no-effect control and ±100 the full control effect
# HCV inh: blocks hepatitis C virus | AID 651820 | Huh7.5.1 HCVcc-Cre infection, luciferase reporter, 44 h | 3.4% of 340,000 active | Potency, µM (top dose mostly 41.8 µM), for the others: top-dose activity change, negative = inhibition, usual class: inhibitors; further: potency means the concentration at half of the fitted maximal effect; on the % scale 0 is the no-effect control and ±100 the full control effect
#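 Infectious HCV cell culture screen: compound-treated cells (1,000/well, pre-plated 4 h) are infected with HCVcc-Cre at roughly 0.5 moi and grown 44 h. Infection is quantified by luciferase signal after 15 min substrate incubation at room temperature.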
# HCMV antiviral: blocks human cytomegalovirus replication; HFF cells, HCMV-luciferase reporter, 72 h; stronger effect = lower value; activity change, negative = inhibition, % at 57.5 µM; 4.5% of 410,000 active; in the data active means activity change below about -60%; inconclusive means no clear call, values can overlap the other calls; inactive means above about -39%; further: on the % scale 0 is the no-effect control and ±100 the full control effect
#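 Two compound doses tested in HFFs infected with HCMV-luciferase, MOI 1 PFU/cell, 72 h at 37C. Lysate luminescence read with OneGlo; data normalized against buffer-only and 10uM Salinomycin inhibitor controls.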
# HCV confirm: HCV inhibition, cherry-pick confirmation | shares compounds with HCV inh | HCVcc-Cre infectious virus cell assay, luciferase, inhibition | Potency, µM (series often up to 41.8 µM), for the others: top-dose activity, negative = inhibition, usual class: inhibitors | 78% of 640 active; further: potency means the concentration at half of the fitted maximal effect; nearly all actives have a fitted effect of over 80% in size
# HCV host tox: counter-screen for HCV inhibitors: host cell cytotoxicity. HCV host cell line cytotoxicity counterscreen. AID 720576. shares compounds with HCV inh. 22% of 640 active. Potency, µM (doses to about 41.8 µM), for the others: at the top dose activity change, negative = cytotoxicity, actives largely listed as inhibitors;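 further: potency means the concentration at half of the fitted maximal effect; 44 h compound exposure; on the % scale 0 is the no-effect control and ±100 the full control effect; nearly all actives have a fitted effect of over 55% in size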
# Active calls of the source: *; ? = inconclusive; · = no result given; [ ] = another dose, or the depositor's remark. Only some compounds are listed: those with a hit (about 7.9% of all), similar ones and a draw of the others. Unless noted, the call rests on the fitted dose curve; in most records, active means well fitted curve in the direction sought with a large enough effect; inconclusive means small, poorly fitted or top-dose-only effect, or another doubt; inactive means no such curve, though single readings can be large; an effect the other way counts as inactive or inconclusive.
SMILES,FMDV antiviral,Lassa entry inh,MARV entry inh,HCV inh,HCMV antiviral,HCV confirm,HCV host tox
CC(=O)[C@H]1CC[C@H]2[C@@H]3CCC4=CC(=O)CC[C@]4(C)[C@H]3CC[C@]12C,?,?,?,13%,-10,·,·
Cc1c(NC(=O)c2cc3c(s2)-c2ccccc2OC3)cccc1[N+](=O)[O-],28µM*,?,?,?,?,6.3µM*,-4%
O=C(/C=C/c1ccccc1)Nc1cccc(C(=O)NCCCCc2ccccc2)c1,-14%,·,·,2.5µM*,27,11µM*,8%
CS(=O)c1nc(-c2ccc(Br)cc2)cc(-c2ccccc2)c1C#N (stereo not drawn),·,?,?,5µM*,-98*,?,?
COC(=O)c1cn(C(=O)OC)c2ccccc12,14%,4%,?,5.6µM*,8,?,10%
COC(=O)c1cnc(NCc2ccc(F)cc2)c2ccccc12,-11%,-12%[46.1 µM],·,·,-3,·,·
CCCCNC(=O)c1nc2ccccc2nc1-c1cccc(Br)c1,·,·,·,·,-2,·,·
CCOC(=O)c1ccc(NC(=S)N(CCCN2CCCC2)Cc2cccs2)cc1,41%,·,?,?,-26,?,22%
CC1CCCN(CC(O)COc2ccc(-c3ccccc3)cc2)C1 (stereo not drawn),-24%,8%,?,2.8µM*,-28,16µM*,52%
COCCCNCCOCCOc1ccccc1-c1ccccc1,12%,?,?,7.9µM*,-36,?,?
Cc1nc(-c2cccc(S(=O)(=O)N3CCCCC3)c2)cs1,4%,-26%,?,0%,-40,·,·
CSc1ncc(Cl)c(C(=O)Nc2nnc(SC)s2)n1,-23%,15%,-1%,6%,-3,·,·
CCOC(=O)c1ccc[n+](C(C)C(=O)c2ccc(-c3ccccc3)cc2)c1 (stereo not drawn),?,2%,10%,-18%,-27,·,·
Cc1oc(-c2cccc(Br)c2)nc1Cn1c(SCc2cccc(F)c2)nc2cccnc21,-19%,9%[46.1 µM],·,·,-24,·,·
Cn1c(=O)c2c(nc(SCC(=O)NCc3ccc4c(c3)OCO4)n2Cc2ccc(F)cc2)n(C)c1=O,-23%,-24%,-12%,?,-36,14µM*,26%
COc1ccc(Nc2ccc3c(c2)=NC2(CCCCC2)[N+]=3[O-])cc1,?,?,?,5µM*,-98*,18µM*,16µM*
CCCOc1ccc(/C=C/C(=O)Nc2ccc([N+](=O)[O-])cc2)cc1,5.6µM*,?,1.8µM*,3.5µM*,-70*,7.9µM*,20µM*
COC(=O)[C@H]1[C@@H](c2cccc(C(F)(F)F)c2)NC(=O)N(Cc2ccccc2)[C@@H]1C,·,·,25%[14.2 µM],·,·,·,·
Cc1ccc(CSc2nccc(-c3c(C)nc4ccccn34)n2)cc1,?,·,·,5.6µM*,4,25µM*,-44%
CC(=O)N1CCc2cc(S(=O)(=O)NC(Cc3ccccc3)C(=O)Nc3ccc(C)cc3C)ccc21 (stereo not drawn),9%,-16%[46.1 µM],-25%[46.1 µM],·,-20,·,·
COc1cc(/C=N/Nc2nc(Nc3ccccc3)nc(N3CCCCC3)n2)ccc1OCC(=O)O,21%,-1%[46.1 µM],14%[46.1 µM],20%,-36,·,·
COc1ccc(Cn2cnc3c(NS(C)(=O)=O)c(C)c(C)cc32)cc1,?,-19%,-22%,3.2µM*,98,0.011µM*,5%
O=C(N/N=C/c1c(F)c(F)c(F)c(F)c1F)c1cccc(S(=O)(=O)N2CCOCC2)c1,-9%,·,·,5%,-11,·,·
COc1cc(NC(=O)c2ccc3c(c2)OCO3)ccc1NC(=O)c1ccco1,15%,-2%,4%[46.1 µM],?,-8,?,8%
Cc1ccc(N2CC(NC(=O)/C=C\c3ccc4c(c3)OCO4)CC2=O)cc1 (stereo not drawn),-21%,7%[46.1 µM],·,·,142,·,·
SMILES,FMDV antiviral,Lassa entry inh,MARV entry inh,HCV inh,HCMV antiviral,HCV confirm,HCV host tox
O=S(=O)(c1cccc(-c2csc(-c3ccccc3)n2)c1)N1CCOCC1,1%,-9%,?,?,23,·,·
COc1cc(=O)n2c(c1C(=O)N(C)Cc1nonc1C)CCN(C(=O)C1C(C)(C)C1(C)C)CC2,4%,·,·,·,·,·,·
Oc1ccc(-c2nc3ccccc3s2)cc1,7%,·,·,14%,63,·,·
Cc1ccc(OCC(=O)OC2=C(C(=O)c3ccccc3)N(C)S(=O)(=O)c3ccccc32)cc1,-5%,4%[46.1 µM],-9%[46.1 µM],·,-24,·,·
CCOc1ccc(CCNS(=O)(=O)c2cnc[nH]2)cc1OCC,3%,2%,4%,6.3µM*,-19,?,-9%
COC(=O)Nc1nc2ccc(C(=O)c3ccccc3)cc2[nH]1,29%,·,·,·,·,·,·
Cc1ccc(-c2nnc(Nc3cccc(O)c3)c3ccccc23)cc1S(=O)(=O)NCC1CCCO1 (stereo not drawn),13%,-4%[46.1 µM],9%[46.1 µM],·,?,·,·
O=c1c(-c2nnc(SCc3ccc(Cl)cc3)o2)cccn1Cc1ccccc1,-10%,?,?,3.5µM*,?,13µM*,?
CC(C)(C)c1cc[n+](C2=C([O-])c3ccccc3C(=O)/C2=N\S(=O)(=O)c2cccs2)cc1,8.9µM*,?,10µM*,2.8µM*,-100*,25µM*,?
Cc1ccc(-c2nn(-c3ccccc3)cc2NC(=O)c2ccccc2)cc1,14%,12%,23%,?,5,·,·
Cc1cc(N2CCC(C(=O)Nc3ccc(F)cc3)CC2)nc(-c2ccccc2)n1,-27%,-13%,?,?,-4,·,·
C[C@@H](CSc1ccc(Br)cc1)CN1CC[C@H](NC(=O)OCc2ccccc2)CCC1=O,25µM*,·,·,4.5µM*,-25,14µM*,-63%
Cc1ccc(-n2cc(-c3ccccc3)c3c(NC4CCCC4)ncnc32)cc1,-20%,1%[46.1 µM],·,·,?,·,·
CCOc1cc(CNCCc2ccc(S(N)(=O)=O)cc2)cc(Cl)c1OCc1ccccc1,20µM*,?,?,1.6µM*,-61*,4.4µM*,13µM*
C#CCN(Cc1ccc(OCCC)cc1)S(=O)(=O)c1ccc(Br)cc1F,·,-25%[46.1 µM],·,·,·,·,·
O=C(/C=C1\C(=O)Nc2ccccc21)/C=C1\C(=O)Nc2ccccc21,?,·,·,?,-14,·,·
COc1ccc(-c2nc(-c3ccccc3OC)no2)cc1OC,2%,20%,28%,?,31,22µM*,5%
O=C(Nc1ccc2oc(-c3ccncc3)nc2c1)c1cccs1,0%,-5%,?,?,-11,·,·
O=[N+]([O-])c1ccc2c3n([n+]([O-])c2c1)CCN=C3c1ccc(Cl)cc1,9%,·,·,?,-2,·,·
Cc1ccccc1C1(CC(=O)N2CCCCC2C)CC(=O)N(Cc2cccnc2)C1=O (stereo not drawn),6%,·,·,·,·,·,·
C=C(CN(C)C)C(=O)c1cc(C)ccc1C,?,?,?,?,-99*,8.9µM*,7.9µM*
